Bioassay records as filed in PubChem.
Vif-APOBEC3G blk: Vif-A3G binding inhibition; HeLa A3G-eYFP + Vif (tagged APOBEC3G with the HIV-1 protein that degrades it), YFP fluorescence, overnight; Potency, µM (top dose mostly 46.1 µM), hits mostly inhibitors; 410,000 compounds, 0.076% hits; AID 602310; further: nearly all actives have a fitted effect of over 60% in size
Target sequence (Q9HC16 whole entry, looked up): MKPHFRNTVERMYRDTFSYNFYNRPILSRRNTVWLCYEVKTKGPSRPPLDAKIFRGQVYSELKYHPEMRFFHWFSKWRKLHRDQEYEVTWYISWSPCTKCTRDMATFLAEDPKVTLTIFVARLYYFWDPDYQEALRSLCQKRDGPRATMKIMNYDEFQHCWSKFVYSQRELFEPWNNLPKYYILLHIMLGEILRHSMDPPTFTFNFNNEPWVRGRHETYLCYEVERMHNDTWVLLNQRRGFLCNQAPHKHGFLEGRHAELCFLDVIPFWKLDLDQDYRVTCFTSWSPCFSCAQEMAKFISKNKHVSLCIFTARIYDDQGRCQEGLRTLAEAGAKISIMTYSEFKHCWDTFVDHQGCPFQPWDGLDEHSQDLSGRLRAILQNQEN
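HeLa cells stably expressing Vif and C-terminally eYFP-tagged A3G, seeded overnight at 37 deg C, then exposed to compound by pintool overnight at 37 deg C. Rise in yellow fluorescence (Ex 488/Em 500-530, Acumen) marks blocked Vif-driven A3G degradation.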
Vif-APOBEC3F blk: inhibitors of Vif-A3F interaction. HeLa A3F-eYFP + Vif (tagged APOBEC3F with the HIV-1 protein that degrades it), YFP fluorescence increase. Potency, µM (top dose mostly 46.1 µM). 390,000 compounds, 0.2% hits. AID 602313; further: nearly all actives have a fitted effect of over 65% in size
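HeLa cells stably expressing Vif plus C-terminally eYFP-tagged A3F were seeded, incubated overnight at 37 deg C, dosed with compound, incubated overnight again at 37 deg C. Yellow fluorescence (Ex 488/Em 500-530) reported blocked Vif-mediated A3F-eYFP degradation.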
Epigenetic derep: regulators of epigenetic silencing causing reporter derepression in mouse cells. murine LDR cells, GFP reporter derepression, 30 h. Potency, µM (highest dose often 53.9 µM), hits mostly activators. 280,000 compounds, 0.2% hits; further: nearly all actives have a fitted effect of over 60% in size
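Readout is the number of GFP-expressing murine LDR cells, counted by cytometry following washing. Cells were treated with compound for 30 h at 37 C; the stably integrated CMV-GFP locus is normally silent.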
Hits are given with their value; n = inactive; u = inconclusive; x = not tested or not shown. A selection: hits, their analogues and other compounds. The true share with any hit is near 0.34%. The call rests on the fitted dose curve; in most records, active means well fitted curve in the direction sought with a large enough effect; inconclusive means small, poorly fitted or top-dose-only effect, or another doubt; inactive means no such curve, though single readings can be large; an effect the other way counts as inactive or inconclusive.

SMILES | Vif-APOBEC3G blk | Vif-APOBEC3F blk | Epigenetic derep
Cc1cc(C)n2nc(CNC(=O)c3c(F)cccc3F)nc2n1 | n | n | n
COc1ccc(NC(=O)c2cn3c4c(ccc(Cl)c4c2=O)OC(C)C3)cc1OC (centres undefined) | n | u | 17.8µM
COc1ccc(-c2ccc3c(c2)S(=O)(=O)c2cccc(C(=O)NCCOc4ccccc4)c2C3=O)cc1OC | 11µM | u | x
C[C@@H]1[C@H](c2ccccc2)OCCS(=O)(=O)N1Cc1ccc(Cl)cc1 | n | x | x
CC1=NN(c2ccccc2)C(c2ccco2)C1 (centres undefined) | n | n | x
O=C(NC(=S)Nc1cccc(Cl)c1N1CCCCC1)c1ccc2c(c1)OCCO2 | n | u | n
COc1cc(/C=C(/C#N)c2nc(-c3cc4ccccc4oc3=O)cs2)cc([N+](=O)[O-])c1O | x | x | n
COc1cc(/C=C(\C#N)c2nc3ccccc3[nH]2)cc(Cl)c1OCc1ccccc1Cl | u | u | 11µM
CCc1ccc(NC(=O)C2CCCN(S(=O)(=O)c3cccc4cccnc34)C2)cc1 (centres undefined) | n | n | n
O=C(Nc1ccc(Cl)cn1)c1cccc(S(=O)(=O)N2CCCCCC2)c1 | 20µM | n | x
CN(C)c1ccc(/C=C/c2nc3ccccc3c(=O)[nH]2)cc1 | n | 10µM | x
COc1ccc(C(=O)C[n+]2ccc(Cl)c3ccc(Cl)cc32)cc1 | n | x | x
CC(C)(C)n1ncc2c(=O)n(Cc3ccc(C#N)c(F)c3)cnc21 | n | x | x
C[N+]1(CC(=O)c2ccccc2)CCc2ccccc2C1 (centres undefined) | n | x | x
C[N+]1(CC(=O)c2ccc(I)cc2)CCCc2ccccc21 (centres undefined) | n | x | x
CCOC(=O)N1CCC(Nc2nc3ccccc3n3nnnc23)CC1 | n | 10µM | n
O=[N+]([O-])c1ccc(NN=Cc2ccccc2)nc1 | n | n | x
C(=Cc1cnnc2ccccc12)c1ccccc1 | n | n | x
COc1cc(C=C2C(=O)c3ccccc3C2=O)ccc1O | n | n | u
CCOC(=O)c1c(/N=C/N(C)C)sc(/C=N/Nc2ccccc2)c1-c1ccccc1 | n | n | 10µM
Cc1cccc(-n2c(SCC(=O)Nc3ccccc3C)nc3c(oc4ccccc43)c2=O)c1 | n | n | n
CCC(=O)OCC(=O)C1(OC(=O)CC)C(C)CC2C3CCC4=CC(=O)C=CC4(C)C3(Cl)C(O)CC21C (centres undefined) | x | x | n
O=C(COc1ccc2ccccc2c1)Nc1ccc(O)c(-c2nc3ccccc3o2)c1 | n | x | x
CC(C)N1CCc2c(sc(NC(=O)c3cc4cc([N+](=O)[O-])ccc4s3)c2C(N)=O)C1 | 8.9µM | u | u
CN(C)c1ccc(/C=C/c2cccc[n+]2[O-])cc1 | n | u | n
SMILES | Vif-APOBEC3G blk | Vif-APOBEC3F blk | Epigenetic derep
CCOC(=O)CC1C(=O)NCCN1C(=O)c1cc2c(=O)n3cccc(C)c3nc2s1 (centres undefined) | n | n | n
CC(=O)CC1OC(=O)C(Br)=C1NCc1ccccc1 (centres undefined) | n | u | 7.9µM
COc1cc(OC)c(OC)cc1/C=C/c1nccc2ccccc12 | n | x | x
O=C(N/N=C/c1ccccc1)c1ccc2c(c1)OCO2 | n | n | x
Oc1cccc(/C=N/n2c(C3CCCCC3)n[nH]c2=S)c1 | n | n | x
CCc1ccc(C2=NN(S(C)(=O)=O)C(c3cccs3)C2)cc1 (centres undefined) | u | u | 18µM
O=c1[nH]c(NCc2ccco2)nnc1Cc1ccccc1Cl | 12.6µM | x | n
Cc1c(C(=O)NCc2ccccc2Br)oc2c1-c1[nH]ncc1CC2 | n | n | n
CCN1CCc2nc3sc(C(=O)Nc4cccc(Cl)c4C)c(N)c3cc2C1 | n | n | n
CCn1nc(-c2ccccc2)c2nc3ccccc3nc21 | 12.6µM | 25.1µM | n
O=C1N/C(=C/c2cccs2)C(=O)N1Cc1ccccc1F | n | n | n
CCOC(=O)N1CCc2c(sc3c2C(=O)NC(c2ccccc2)N3)C1 (centres undefined) | n | n | n
Nc1ccc2c(c1)C=C/C2=C\c1ccccc1 | n | x | x
COc1ccc2nc3ccccc3nc2c1NC(=O)c1ccc(Cl)cc1Cl | 3.98µM | u | u
CCCN1CCc2c(sc(NC(=O)c3ccc(S(=O)(=O)N(C)c4ccccc4)cc3)c2C(N)=O)C1 | u | 6.31µM | x
CC(C)C[C@@H](/C=C/S(C)(=O)=O)NC(=O)[C@H](CC(C)C)NC(=O)[C@H](CC(C)C)NC(=O)OCc1ccccc1 | x | x | 6.31µM
CCCCN(CCCC)S(=O)(=O)c1ccc2oc(C(=O)NCc3ccccc3)c(C)c2c1 | n | n | n
CCCCCCCCCCCCCCCC[n+]1ccc(C)cc1 | n | x | x
CCOC(=O)Cc1csc(NC(=O)c2csc(C)c2)n1 | n | n | n
CCOC(=O)c1c(/N=C/N(C)C)sc(/C=N/Nc2ccccc2)c1-c1ccccc1Cl | n | n | n
O=C(C[n+]1ccccc1Cl)c1ccc2c(c1)CCCC2 | n | x | x
CCS(=O)(=O)c1ccc(N=Nc2ccc(O)c3ncccc23)c(OC)c1 | n | n | 3.55µM
CN(C)c1ccc(/C=C(/C#N)C(=O)NCc2ccccc2)o1 | u | 10µM | n
COC(=O)c1c(-c2cccnc2)csc1NC(=O)c1ccc2c(c1)OCO2 | n | 10µM | x
CC(C)COCc1ccc(O)c2ncccc12 | n | n | u
SMILES | Vif-APOBEC3G blk | Vif-APOBEC3F blk | Epigenetic derep
COc1cc(C(=O)OCC(=O)Nc2ccc(N3CCOCC3)cc2)ccc1OCC(C)C | 7.9µM | u | x
CC(=O)c1ccc(NC(=O)c2cn3c4c(ccc(Cl)c4c2=O)OC(C)C3)cc1 (centres undefined) | n | n | n
CN(C)c1ccc(N=Cc2ccnc3ccccc23)cc1 | n | x | x
COc1ccccc1/C=C/c1nc2ccccc2s1 | n | x | x
COC(=O)c1sccc1NC(=O)c1ccc2c(c1)OCO2 | n | n | n
N=C1/C(=C\c2coc3ccccc3c2=O)C(=O)N=C2SC(c3ccncc3)=NN12 | u | 25µM | n
O=c1c2ccccc2nc(/C=C/c2ccccc2)n1CCCO | n | n | x
O=C(Nc1ccc(Cl)cn1)c1cccc(S(=O)(=O)N2CCCCC2)c1 | n | n | x
COc1ccccc1N1CCN(Cc2cc(COC(C)C)c3cccnc3c2O)CC1 | n | n | 3.5µM
O=C1/C(=C/c2ccc(N3CCCC3)cc2)NC(=S)N1C1CC1 | 5.62µM | 11.2µM | 17.8µM
CC1=Nc2ccccc2/C1=C/c1nc(-c2ccc(C)s2)oc1O | n | n | n
Cc1ccn2c(Nc3c(C)cccc3C)c(-c3ccc(Cl)s3)nc2c1 | n | n | n
CCN(CC)S(=O)(=O)c1cc([N+](=O)[O-])ccc1N=Nc1c(O)[nH]c2ccccc12 | n | 13µM | 18µM
CCOC(=O)N1CCc2c(sc3c2C(=O)NC(c2ccc(N(C)C)cc2)N3)C1 (centres undefined) | u | 11µM | n
O=Cc1ccc2[nH]ccc2c1 | n | x | x
CCCCNC(=O)Cn1c(SCc2ccccc2C)nc2ccncc21 | n | x | x
CC(=O)Nc1ccc(S(=O)(=O)Nc2cc(C)cn(Cc3ccccc3)c2=O)cc1 | n | 22µM | x
Cc1ccc(-c2noc(-c3ccccc3NC(=O)c3ccccc3)n2)cc1 | n | n | n
Cc1nc(SCC(=O)Nc2nc3ccccc3s2)c(C#N)c(C)c1C | n | n | n
COc1ccc(C(=O)Nc2ccc(N3CCOCC3)cc2)cc1OC | n | n | n
